Assay results as given in PubChem BioAssay (EPA / NIEHS).
Calls of active or inactive are those of the source. The calls were made as follows: active = hit-call score of the fitted dose curve at least 0.9, where 1 is the maximum; inactive = score below 0.9.

Assays:
[1] = ATG_CRE_CIS: Attagene CIS-FACTORIAL HepG2 Assay for human cAMP Responsive Element (CRE) binding protein 3 (AID 2282926); conditions: HepG2 CRE cis-reporter, Attagene multiplexed mRNA; actives raise or lower the signal
Summary of the method: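 Capillary electrophoresis of 6-FAM-labelled, HpaI-digested PCR products quantified reporter transcripts. These came from HepG2 transiently transfected with cis-element reporters and exposed to test chemicals for 24 hours, with DMSO defining baseline activity.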

[2] = target: CCAAT/enhancer-binding protein beta (Homo sapiens) (UniProt P17676); assay: ATG_C_EBP_CIS: Attagene CIS-FACTORIAL HepG2 Assay for human CCAAT/Enhancer Binding Protein (C/EBP) beta (AID 2282927); conditions: HepG2 Attagene cis-factorial transcription factor reporter; actives raise or lower the signal
Summary of the method: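 Transiently transfected HepG2 (MRTU library, endogenous TF-driven promoters); 24 h dosing; total RNA → oligo(dT) RT → PCR → 6-FAM primer extension → HpaI digest → CE; fit bidirectionally vs DMSO.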

[3] = ATG_CMV_CIS: Attagene CIS-FACTORIAL HepG2 Assay for human CMV (Internal Marker) (AID 2282928); conditions: HepG2 CMV promoter reporter, transcription factor profiling; actives raise or lower the signal;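 also: endpoint acts as a background internal control marker rather than a target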
Summary of the method: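 Readout: fluorescent reporter cDNA fragments separated by capillary electrophoresis after RT-PCR and HpaI cut. Cells: HepG2 carrying transfected cis-promoter reporter constructs, dosed 24 h. Endpoint serves as background internal-marker control, fit bidirectionally versus DMSO.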

[4] = ATG_DR4_LXR_CIS: Attagene CIS-FACTORIAL HepG2 Assay for human Liver X Receptor (LXR), DR4 submotif (AID 2282929); conditions: HepG2 Attagene DR4 cis-reporter, mRNA transcription; actives raise or lower the signal
Summary of the method: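 Measures endogenous transcription factor activity via a DR4-driven reporter transcript in human HepG2 cells. Compounds incubated 24 h; mRNA quantified by RT-PCR and capillary electrophoresis, analysed as gain or loss of signal versus DMSO.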

[5] = target: Aryl hydrocarbon receptor (Homo sapiens) (UniProt P35869); assay: ATG_Ahr_CIS: Attagene CIS-FACTORIAL HepG2 Assay for human Aryl Hydrocarbon Receptor (Ahr) (AID 2282930); conditions: HepG2 AhR cis-factorial reporter transcription; actives raise or lower the signal
Summary of the method: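 Read-out: reporter mRNA quantified by RT-PCR with fluorescent primer extension and capillary electrophoresis. Human HepG2 liver cells carried transfected cis-promoter reporter units and were exposed to chemical for 24 h; gain or loss fitted relative to DMSO.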

[6] = ATG_AP_1_CIS: Attagene CIS-FACTORIAL HepG2 Assay for human Activator Protein 1 (AP-1) (AID 2282931); conditions: HepG2 Attagene cis-factorial AP-1 reporter mRNA; actives raise or lower the signal
Summary of the method: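 Bidirectional concentration-response fitting against DMSO controls. Underlying signal: reporter mRNA from cis-promoter constructs in transiently transfected HepG2, measured after 24 h by RT-PCR and capillary electrophoresis.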

[7] = ATG_AP_2_CIS: Attagene CIS-FACTORIAL HepG2 Assay for human Activator Protein 2 (AP-2) (AID 2282932); conditions: HepG2 AP-2 cis-reporter, Attagene transcription factor profiling; actives raise or lower the signal
Summary of the method: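 Liver-derived HepG2 line, cis-reporter system measuring endogenous factors; 24 h dosing; reporter mRNA detected by fluorescent RT-PCR and capillary electrophoresis.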

[8] = ATG_BRE_CIS: Attagene CIS-FACTORIAL HepG2 Assay for human Bone Morphogenetic Protein (BMP) Response Element (BRE) (AID 2282933); conditions: HepG2 BMP response element reporter, Attagene transcription factor profiling; actives raise or lower the signal
Summary of the method: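 HepG2 cells transiently transfected with multiplexed cis-element reporter units were dosed with chemical for 24 h. Reporter mRNA was measured by RT-PCR with fluorescent labelling, HpaI digestion and capillary electrophoresis; bidirectional fitting relative to DMSO.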

[9] = target: Retinoic acid receptor alpha (Homo sapiens) (UniProt P10276); assay: ATG_DR5_RAR_CIS: Attagene CIS-FACTORIAL HepG2 Assay for human Retinoic Acid Receptor Alpha (RARE), DR5 submotif (AID 2282934); conditions: HepG2 Attagene cis-factorial RARE DR5 reporter, mRNA; actives raise or lower the signal;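 as to AC50: reporter responds to endogenous RAR alpha beta and gamma in HepG2 not RARA alone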
Summary of the method: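 Read-out: DR5-driven reporter transcript measured by RT-PCR, 6-FAM primer extension, HpaI digest and capillary electrophoresis. Human HepG2 liver cells carry transiently transfected cis-element reporter constructs; dosing lasts 24 h. Gain or loss of signal fitted against DMSO baseline.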

[10] = target: Transcription factor E2F1 (Homo sapiens) (UniProt Q01094); assay: ATG_E2F_CIS: Attagene CIS-FACTORIAL HepG2 Assay for human E2F Transcription Factor 1 (AID 2282935); conditions: HepG2 Attagene cis-reporter, E2F reporter RNA transcripts; actives raise or lower the signal
Summary of the method: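 Liver-derived HepG2 cells expressing transfected promoter-driven reporter units received test chemical for 24 hours. Signal gains or losses were fitted bidirectionally against DMSO.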

Measured: AC50

Sequence of Aryl hydrocarbon receptor (Homo sapiens) (P35869 whole entry, looked up): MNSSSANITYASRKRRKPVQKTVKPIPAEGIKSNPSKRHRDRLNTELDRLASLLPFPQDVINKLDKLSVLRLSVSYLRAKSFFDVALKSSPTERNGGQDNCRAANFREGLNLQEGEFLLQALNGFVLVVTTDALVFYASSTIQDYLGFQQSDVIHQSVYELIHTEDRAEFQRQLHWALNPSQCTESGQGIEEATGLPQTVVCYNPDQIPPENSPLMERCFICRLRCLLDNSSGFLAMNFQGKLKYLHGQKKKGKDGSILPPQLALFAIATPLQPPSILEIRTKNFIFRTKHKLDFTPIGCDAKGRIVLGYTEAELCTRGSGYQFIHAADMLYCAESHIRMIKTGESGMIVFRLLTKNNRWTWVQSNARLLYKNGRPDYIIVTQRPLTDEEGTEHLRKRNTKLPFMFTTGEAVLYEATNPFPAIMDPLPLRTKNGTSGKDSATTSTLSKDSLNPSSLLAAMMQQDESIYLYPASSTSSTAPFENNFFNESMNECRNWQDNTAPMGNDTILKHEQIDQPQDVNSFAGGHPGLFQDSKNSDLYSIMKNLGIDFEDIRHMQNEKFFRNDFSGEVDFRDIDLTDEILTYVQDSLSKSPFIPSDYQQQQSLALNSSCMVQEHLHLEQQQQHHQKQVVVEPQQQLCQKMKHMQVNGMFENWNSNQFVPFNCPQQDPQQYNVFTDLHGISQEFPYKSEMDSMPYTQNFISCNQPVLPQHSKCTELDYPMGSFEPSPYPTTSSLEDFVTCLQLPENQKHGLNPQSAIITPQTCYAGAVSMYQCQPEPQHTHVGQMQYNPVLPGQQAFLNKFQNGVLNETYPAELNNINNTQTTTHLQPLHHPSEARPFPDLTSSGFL
Sequence of Transcription factor E2F1 (Homo sapiens) (Q01094 whole entry, looked up): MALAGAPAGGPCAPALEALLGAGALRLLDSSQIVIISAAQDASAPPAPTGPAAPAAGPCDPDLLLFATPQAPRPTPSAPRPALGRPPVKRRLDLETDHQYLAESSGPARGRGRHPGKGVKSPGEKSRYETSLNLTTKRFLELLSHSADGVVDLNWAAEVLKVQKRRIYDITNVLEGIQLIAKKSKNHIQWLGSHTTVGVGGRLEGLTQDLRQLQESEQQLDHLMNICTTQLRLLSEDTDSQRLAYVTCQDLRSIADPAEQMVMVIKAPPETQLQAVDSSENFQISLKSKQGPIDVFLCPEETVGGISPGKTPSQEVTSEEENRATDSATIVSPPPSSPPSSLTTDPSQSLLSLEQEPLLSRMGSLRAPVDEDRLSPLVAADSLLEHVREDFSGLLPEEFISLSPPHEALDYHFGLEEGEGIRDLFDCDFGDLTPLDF
Sequence of CCAAT/enhancer-binding protein beta (Homo sapiens) (P17676 whole entry, looked up): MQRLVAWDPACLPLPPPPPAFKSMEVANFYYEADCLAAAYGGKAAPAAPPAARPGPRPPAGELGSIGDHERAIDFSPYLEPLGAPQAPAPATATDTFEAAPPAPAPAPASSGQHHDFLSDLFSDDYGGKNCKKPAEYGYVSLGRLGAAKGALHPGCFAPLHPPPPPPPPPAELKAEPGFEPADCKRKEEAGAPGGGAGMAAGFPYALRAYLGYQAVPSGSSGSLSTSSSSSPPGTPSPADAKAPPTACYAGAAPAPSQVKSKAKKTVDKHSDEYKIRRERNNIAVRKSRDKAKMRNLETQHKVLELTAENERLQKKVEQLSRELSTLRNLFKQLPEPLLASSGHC
Sequence of Retinoic acid receptor alpha (Homo sapiens) (P10276 whole entry, looked up): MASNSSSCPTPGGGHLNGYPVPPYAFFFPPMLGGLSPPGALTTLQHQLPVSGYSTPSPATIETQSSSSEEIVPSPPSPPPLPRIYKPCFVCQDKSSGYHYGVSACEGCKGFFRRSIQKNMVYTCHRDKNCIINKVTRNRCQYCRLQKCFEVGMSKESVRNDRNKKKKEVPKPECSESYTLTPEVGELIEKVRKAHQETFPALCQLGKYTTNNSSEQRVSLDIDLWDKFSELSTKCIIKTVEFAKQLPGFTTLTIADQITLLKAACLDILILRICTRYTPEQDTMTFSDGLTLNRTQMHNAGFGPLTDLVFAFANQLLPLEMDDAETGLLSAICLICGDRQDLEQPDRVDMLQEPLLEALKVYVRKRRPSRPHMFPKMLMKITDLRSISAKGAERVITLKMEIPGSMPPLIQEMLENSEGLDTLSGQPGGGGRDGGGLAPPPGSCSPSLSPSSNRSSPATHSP

OCCCCC(O)CO (configuration not stated)
inactive: all assays above

CCCCCCC(=O)c1ccccc1
active: [6] 154 µM | [9] 101 µM
inactive: all other assays above

C1=CC2C3C=CC(C3)C2C1 (configuration not stated)
active: [5] 98.5 µM
inactive: all other assays above

Cc1c(OCC(F)(F)F)ccnc1CS(=O)c1nc2ccccc2[nH]1 (configuration not stated)
active: [4] 134 µM | [5] 1.28 µM | [8] 153 µM
inactive: all other assays above

O=C(O)c1ccc(O)cc1
inactive: all assays above

CCCCCCC(CO)CCCC (configuration not stated)
active: [5] 25.6 µM
inactive: all other assays above

O=C(CS)OCCOC(=O)CS
inactive: [1] | [2] | [8] | [10]
active: [3] 72.7 µM | [4] 49.1 µM | [5] 24.9 µM | [6] 58.7 µM | [7] 100 µM | [9] 27.5 µM

CCCCCCC(C)Nc1ccc(Nc2ccccc2)cc1 (configuration not stated)
active: [3] 21.8 µM | [4] 44.4 µM | [6] 28.9 µM | [8] 50.5 µM
not listed: [9]
inactive: all other assays above

CCCCCCCCCC(=O)OC
active: [5] 74.7 µM
inactive: all other assays above

CCC(=O)OCCOc1ccccc1
inactive: all assays above

Cc1ccc(OC(=O)c2ccccc2O)cc1
active: [6] 122 µM
inactive: all other assays above

CCCCC(CC)COC(=O)c1ccc(O)cc1 (configuration not stated)
not listed: [9]
inactive: all other assays above

CCCCCCCCCCCC(=O)OC[C@@H](O)[C@H]1OC[C@H](O)[C@H]1O
not listed: [9]
inactive: all other assays above

Cc1c(Cl)cccc1[N+](=O)[O-]
not listed: [8]
inactive: all other assays above

O=C(O)c1cc(C(=O)O)cc([N+](=O)[O-])c1
not listed: [8]
inactive: all other assays above

CC(=O)c1ccccn1
not listed: [9]
inactive: all other assays above

COc1ccc(CCO)cc1
not listed: [8]
inactive: all other assays above

CCc1ccc(O)c(OC)c1
not listed: [8]
inactive: all other assays above

COC(=O)c1ccc(OC)cc1
not listed: [8]
inactive: all other assays above

CSCCC=O
active: [9] 25.5 µM
not listed: [8]
inactive: all other assays above

CCCCOC(=O)CCCCCCCC(=O)OCCCC
not listed: [9]
inactive: all other assays above

COc1cc(CCC(C)=O)ccc1O
not listed: [9]
inactive: all other assays above

Cc1[nH]c(=O)c(C#N)cc1-c1ccncc1
active: [3] 24.3 µM | [4] 26.6 µM
not listed: [8]
inactive: all other assays above
